Assay results published in PubChem BioAssay (NCATS).
Inconclusive results are not listed. Activity calls are given as the source filed them. The call rests on the fitted dose curve; in most records, active means well fitted curve in the direction sought with a large enough effect; inconclusive means small, poorly fitted or top-dose-only effect, or another doubt; inactive means no such curve, though single readings can be large; an effect the other way counts as inactive or inconclusive.

What was measured:
[1] = molecular target: Alpha-galactosidase A (Homo sapiens) (UniProt P06280); assay: Counterscreen for Glucocerebrosidase Inhibitors: qHTS Assay for Human alpha-Galactosidase at pH 4.5 (AID 992)
Summary of the method: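 Each compound is preincubated briefly with 2 nM enzyme before substrate addition (80 uM); plates then sit 20 min at ambient temperature, are quenched with 1M NaOH/1M glycine, and read fluorometrically.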

[2] = Cell Viability - LYMP2-010 (AID 981);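 further: cells exposed to compound for 24 hours at 37 °C; nearly all actives have a fitted effect of over 55% in size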
Summary of the method: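 Steps: seed 2500 LYMP2-010 cells per well; incubate 5 hr at 37 C; add compound; incubate 24 hr at 37 C; add CellTiter-Glo, wait 30 min at room temperature; read luminescence. Concentration-response fitted to Hill equation for AC50.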

[3] = Cell Viability - LYMP2-012 (AID 982);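 further: cellular ATP by luciferase luminescence where a drop means cytotoxicity; cells exposed to compound for one day before reading; nearly all actives have a fitted effect of over 55% in size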
[4] = Cell Viability - LYMP2-014 (AID 983);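 further: series mostly up to about 92 µM; cells exposed to compound for 24 h at 37 °C; nearly all actives have a fitted effect of over 50% in size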
Summary of the method: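 Cells are plated at 2500/well and left 5 hr at 37 C. Compounds are added across a concentration range and incubated 24 hr at 37 C in complete medium. CellTiter-Glo is added, and luminescence is read after 30 min at room temperature.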

[5] = Cell Viability - LYMP2-016 (AID 984);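 further: cells exposed to compound for 24 hours at 37 °C; nearly all actives have a fitted effect of over 55% in size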
Summary of the method: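 Concentration-dependent ATP depletion measured in LYMP2-016 lymphoblastoid cells, 24 h, 37 C; luciferase-based luminescent detection; Hill-equation AC50.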

[6] = Cell Viability - LYMP2-018 (AID 985);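 further: compound exposure lasted 24 hr at 37 °C; nearly all actives have a fitted effect of over 50% in size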
Summary of the method: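 Seed 2500 lymphoblastoid cells per well, incubate 5 hr at 37 C, add compound and incubate 24 hr at 37 C, add CellTiter-Glo, wait 30 min at room temperature, then read luminescence.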

[7] = Cell Viability - LYMP2-020 (AID 986);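 further: series mostly up to about 92 µM; cells exposed to compound for 24 h at 37 °C; nearly all actives have a fitted effect of over 55% in size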
Summary of the method: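 Seed 2500 cells per well and incubate 5 hr at 37 C. Add compounds at a concentration series and incubate 24 hr at 37 C. Add CellTiter-Glo, wait 30 min at RT, read luminescence, and fit a Hill curve for AC50.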

[8] = Cell Viability - LYMP2-022 (AID 987); further: nearly all actives have a fitted effect of over 55% in size
Summary of the method: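 Cells were seeded at 2500 per well, rested 5 hr at 37 C, and treated with titrated compounds for 24 hr at 37 C. Cellular ATP was then quantified by luciferase luminescence, and AC50 values were derived from Hill-modelled concentration-response curves.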

[9] = Cell Viability - LYMP2-024 (AID 988); further: nearly all actives have a fitted effect of over 60% in size
Summary of the method: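 qHTS cytotoxicity, human lymphoblastoid line, complete medium; 24 h cpd treatment, 37 C; CellTiter-Glo ATP luminescence readout; tetraoctylammonium bromide positive control; AC50 via Hill fit.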

[10] = Cell Viability - LYMP2-026 (AID 989);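 further: cells exposed to compound for 24 h at 37 °C; nearly all actives have a fitted effect of over 50% in size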
Summary of the method: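 Cells are seeded at 2500 per well and held 5 hr at 37 C. Compounds are added in concentration series for 24 hr, then CellTiter-Glo reagent is applied and luminescence read.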

Measured: outcome

Chain of Alpha-galactosidase A (Homo sapiens) (P06280 whole entry, looked up): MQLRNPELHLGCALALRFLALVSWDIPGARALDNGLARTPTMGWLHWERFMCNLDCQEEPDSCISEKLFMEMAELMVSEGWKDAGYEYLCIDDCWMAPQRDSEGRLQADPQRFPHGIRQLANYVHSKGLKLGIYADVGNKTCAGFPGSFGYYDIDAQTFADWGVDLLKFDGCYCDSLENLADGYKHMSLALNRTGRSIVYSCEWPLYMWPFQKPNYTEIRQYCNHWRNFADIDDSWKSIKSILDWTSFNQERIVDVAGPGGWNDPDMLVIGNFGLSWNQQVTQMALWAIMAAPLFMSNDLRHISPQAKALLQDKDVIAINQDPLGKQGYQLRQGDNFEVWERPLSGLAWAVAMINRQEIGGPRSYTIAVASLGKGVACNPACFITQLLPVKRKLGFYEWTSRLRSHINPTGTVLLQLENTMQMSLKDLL

COc1ccc2c(c1OC)C(=O)OC2[C@H]1c2c(cc3c(c2OC)OCO3)CCN1C (stereo not given in full)
inactive: [1]

Cc1cc(O)c2c(c1)C(=O)c1cccc(O)c1C2=O
not listed: [1]
inactive: all other assays above
